Assay outcomes as filed in PubChem.
CYP2C19 activ – human CYP2C19 activators, primary screen, biochemical, luminescence | activation factor at 5 µM | recombinant CYP2C19, luciferin-H EGE luminescence; active compounds read high; 0 = fully inhibited enzyme, 1 = untreated enzyme | Cytochrome P450 2C19 (Homo sapiens), P33261 | AID 1025, 2008 | 96,000 tested, under 10 active;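 active = activation factor of at least 2 at 5 µM in the primary screen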;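 note: 0 = wells with 2.5 mM tranylcypromine and 1 = vehicle-only wells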
CYP2C9 activ – human CYP2C9 activators, primary screen, biochemical, luminescence | Cytochrome P450 2C9 (Homo sapiens), P11712 | recombinant CYP2C9, luciferin-H conversion; active compounds read high; factor 1 = untreated enzyme, 0 = blocked | activation factor at 5 µM | hit rate 1.4% among 96,000 | AID 1024, 2008;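 active = activation factor of 2 or more for CYP2C9 at a 5 µM dose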;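 note: 0 = sulfaphenazole-blocked wells and 1 = vehicle-only wells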
Target sequence (P11712 whole entry, looked up): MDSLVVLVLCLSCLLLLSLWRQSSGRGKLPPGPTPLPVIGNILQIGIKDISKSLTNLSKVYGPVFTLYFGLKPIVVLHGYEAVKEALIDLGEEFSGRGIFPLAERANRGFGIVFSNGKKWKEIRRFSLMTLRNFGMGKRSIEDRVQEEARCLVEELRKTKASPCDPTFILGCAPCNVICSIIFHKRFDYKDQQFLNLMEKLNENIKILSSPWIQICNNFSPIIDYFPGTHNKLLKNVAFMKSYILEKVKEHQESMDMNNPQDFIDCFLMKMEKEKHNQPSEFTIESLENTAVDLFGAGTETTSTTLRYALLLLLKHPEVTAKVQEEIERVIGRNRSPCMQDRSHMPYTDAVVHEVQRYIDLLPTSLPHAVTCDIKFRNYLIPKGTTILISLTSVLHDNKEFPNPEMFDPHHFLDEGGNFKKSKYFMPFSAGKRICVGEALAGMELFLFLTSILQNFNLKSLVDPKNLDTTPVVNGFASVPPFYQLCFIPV
Pyk2 oligo antag – antagonists of Pyk2 self-association, primary screen, Q293 cells, FERM NanoBiT luminescence, HTS | Protein-tyrosine kinase 2-beta (Homo sapiens), Q14289 | active compounds read low | z-score (the deposit names both 25 µM and 10 µM) | hit rate 0.83% among 99,000 | AID 1347419, 2020;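 active = Z-score of -3 or lower, scaled per plate to the spread of control and sample wells; inactive = z-score above -3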;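 note: negative z-score means lost luminescence so less FERM oligomerization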
CYP2C19 inhib – blockers of cytochrome P450 2C19 activity – biochemical, luminescence, ADME assay, primary screen; P33261; CYP2C19 Supersomes, luciferin-H EGE luminescence, 30 min; inhibition, % at 5 µM; hit rate 21% among 96,000; AID 778, 2007;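 active = CYP2C19 inhibition above a set limit at 5 µM in the primary screen, cut at about 50% in these data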;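 note: plate controls were negative control wells for no effect and 2.5 mM tranylcypromine positive control for full effect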
CYP2C9 inhib – blockers of cytochrome P450 2C9 activity – biochemical, luminescence, ADME assay, primary screen. P11712. inhibition, % at 5 µM. AID 777, 2007. CYP2C9 Supersomes, luciferin-H conversion. hit rate 20% among 96,000;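 active = blocking of liver enzyme CYP2C9 beyond about 50% at 5 µM, limit read from the data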
* = called active by the depositor; · = no result shown. An excerpt weighted towards active compounds, which were near 28% of everything screened.

SMILES	CYP2C19 activ	CYP2C9 activ	Pyk2 oligo antag	CYP2C19 inhib	CYP2C9 inhib
COCCNC(=O)C(C)OC(=O)c1cc2sccc2n1C (stereo not drawn)	0.5	1.1	-0.32	49.6	-9.2
Cc1ccc(NC(=O)NC2=N/C(=C(/C#N)C(=O)N3CCCC3)c3ccccc32)cc1	0.1	0	0.06	89.0*	98.2*
CC(=O)Nc1ccc(S(=O)(=O)NCc2ccc3[nH]c(C)cc3c2)cc1	0.6	0.2	·	43.8	84.6*
CCOC(=O)N1CCN(S(=O)(=O)c2cc(OCC)ccc2OCC)CC1	0.4	0.4	-0.27	58.8*	55.4*
Cc1ccc(Cn2nnc3c(=O)[nH]c(C4CCN(S(=O)(=O)c5ccccc5)CC4)nc32)cc1	0.7	0.2	1.58	31.2	78.7*
Cc1csc(NC(=O)CSCC(=O)Nc2ccccc2)n1	0.5	0.4	0.96	49.6	57.4*
COc1ccc(NC(=S)Nc2ncccc2C)c(OC)c1	0.2	0.9	0.24	76.1*	13.6
c1ccc(Oc2cccc(OCCn3cncn3)c2)cc1	0.1	0.3	-0.47	94.8*	68.1*
CC(C)NC(=O)NC(=O)COC(=O)CCOc1ccccc1	1	0.9	1.43	1.5	6.4
CCCC1=C(C(=O)OCC)C(c2ccncc2)n2ncnc2N1 (stereo not drawn)	0.2	0	0.59	78.4*	97.2*
COc1ccc(S(=O)(=O)Nc2ccc(CC#N)cc2)cc1	0	0.2	-0.42	100.0*	84.9*
CCn1c(=O)c2c3c(sc2n2c(=S)[nH]nc12)CCC3	0.2	0	1.75	80.1*	96.9*
CCOC(=O)CSc1nc2cc(C(=O)N3CCCC3)ccc2c(=O)n1Cc1ccccc1	0.6	0.6	-1.2	44.8	42.5
COc1cccc(/C=N/NC(=O)Cn2ccnc2C)c1	·	·	0	·	·
N#Cc1ccc(-c2ccccc2)nc1SCC(=O)c1cc2ccccc2oc1=O	0.9	0.2	-0.04	7.8	75.7*
N#Cc1c(C(F)(F)F)cc(-c2ccccc2Cl)[nH]c1=O	1.1	0.1	-1.49	-7.8	86.2*
O=C(O)CC(C(=O)O)n1nc(-c2ccccc2)cc1-c1ccccc1 (stereo not drawn)	1	0.9	-0.24	3.8	7.2
CC1CCN(C(=S)NC(=O)c2ccccc2)CC1	0.6	0.8	1.34	39.9	23.4
CCCCOc1ccc(-c2cc(C(=O)NNC(=S)NCC)c3ccccc3n2)cc1	0.8	0.8	-0.96	20.0	21.5
CCOC(=O)C1C(=O)NC(N2CCOCC2)=NC1C(C)C (stereo not drawn)	1.1	1.1	1.2	-11.6	-7.5
Nn1c(SCc2cccc(C(F)(F)F)c2)nnc1-c1ccco1	0.1	1.6	-0.06	94.4*	-60.7
CCC(=O)OCc1c(C(F)(F)F)nn(C)c1Sc1ccc(Cl)cc1	0.2	0.4	-0.18	75.2*	60.4*
CCCOc1ccc(S(=O)(=O)NCCCN2CCOCC2)c2ccccc12	0	1.1	-0.08	98.8*	-6.9
COc1ccc(C2CC(=O)c3cnc(NC(=O)c4ccccc4OC)nc3C2)c(OC)c1 (stereo not drawn)	·	·	-1.97	·	·
Cc1cccc(OCC(=O)Nc2ccc3c(c2)OCO3)c1C	0.7	1.6	-0.63	29.2	-55.6
SMILES	CYP2C19 activ	CYP2C9 activ	Pyk2 oligo antag	CYP2C19 inhib	CYP2C9 inhib
COc1cccc(NC(=O)C2CCN(Cc3cnn(-c4ccccc4)c3-n3cccc3)CC2)c1	0.8	0.3	-0.9	17.6	67.2*
COc1cccc(NC(=O)Cn2nc(Cc3cccnc3)c3ccccc3c2=O)c1	0.8	0.4	·	21.3	59.1*
COc1ccc(CSCC(=O)N/N=C/c2ccc(OCC(=O)NCc3ccco3)cc2)cc1	0.4	0.3	-0.19	58.1*	69.6*
Fc1ccc(CN(Cc2ccccc2)C(c2cccs2)c2nnnn2C2CCCCC2)cc1 (stereo not drawn)	1.1	0.8	-0.01	-6.4	22.6
CC(C)C(C)(C#N)NC(=O)CSc1nnc(-c2ccccc2)o1 (stereo not drawn)	0.3	0.9	-0.78	67.8*	9.4
Cc1ccccc1Nc1nc(N)nc(COC(=O)C(NC(=O)c2ccco2)C(C)C)n1 (stereo not drawn)	0.7	0.4	-0.7	30.9	58.9*
Cn1c(=O)c(-c2ccccc2)nc2ccccc21	·	·	0.64	·	·
Cc1ccc(Sc2ncccc2COC(=O)Nc2c(C)cccc2C)cc1	0.8	0.7	-0.87	20.5	27.0
COc1ccc(N2CCN(C(c3cccs3)c3nnnn3C3CCCC3)CC2)cc1 (stereo not drawn)	0.7	0.4	-2	28.9	64.2*
CCCS(=O)(=O)N1CCN(C(=O)COc2ccc(-c3ccccc3)cc2)CC1	·	·	1.46	·	·
CC(=O)NCCC(=O)Nc1ccc(C)c(F)c1	0.9	0.9	-0.48	10.5	9.8
O=C(CN(Cc1cccs1)C(=O)CNS(=O)(=O)c1ccccc1)NCc1ccco1	0.5	0.7	0	52.5*	27.2
O=S(=O)(c1ccc(Cl)cc1)n1c(Cc2ccccc2)nc2ccccc21	·	·	0.27	·	·
CCn1c(SCC(=O)Nc2nc(C)cs2)nnc1-c1cccnc1	0.8	1	-0.24	23.3	3.3
O=C(O)CCc1nnc2n(Cc3ccc(F)cc3)c(=O)c3ccccc3n12	1	1	·	-2.0	-0.9
CCOCC(=O)Nc1cccc(OC)c1	·	·	0.41	·	·
CC(=O)C(Sc1ccc2nnc(-c3ccc(C)cc3)n2n1)C(C)=O	0.8	0.8	·	17.2	23.3
O=C(Nc1ncc(Cc2ccccc2)s1)C1COc2ccccc2O1 (stereo not drawn)	0.9	1	-0.83	5.3	0.8
Cc1ccccc1NC(=O)CSc1ccsc1[N+](=O)[O-]	·	·	-0.16	·	·
Cc1csc(-c2cnn(-c3ccccc3)c2NC(=O)c2ccc(C(F)(F)F)cc2)n1	0.8	0.9	-0.78	19.1	13.5
CC(=O)c1ccccc1Oc1nc(CN2CCOCC2)nc2scc(-c3cccs3)c12	0.1	0.3	-0.22	85.4*	71.5*
N#Cc1c(N)c(C(=O)c2ccccc2)n2c1CCCC2	0.3	1.1	0.01	65.8*	-5.8
Cn1c(=O)c(-c2ccccc2N)nc2ccccc21	0.9	0.8	-0.63	10.1	16.1
